{
  "source": "PubChem BioAssay (EPA / NIEHS)",
  "note": "Values joined by “and” are separate entries in the source; they are usually repeats but may differ in a detail not shown here. Identical values can stand only once. Inconclusive results are not listed. A structure can be active in one record and inactive in another. Active and inactive are the calls of the source. How the source made its calls: active means hit-call score of the fitted dose curve at least 0.9, where 1 is the maximum; inconclusive means response in the unintended direction; inactive means score below 0.9.",
  "data": [
    {"assay": "CCTE_Deisenroth_AIME_384WELL_CTox_Inactive: Cytotoxicity Assessment (CTOX) in CCTE's 384-well Estrogen Receptor Transactivation Assay without AIME metabolic competence (metabolism negative), Deisenroth Lab (AID 2284039);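 further: cell viability via live-cell protease substrate cleaved to fluorescent probe; loss of fluorescence signal means loss of viability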", "method_in_brief": "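VM7Luc4E2 human breast cells received conditioned medium from a 2 h incubation of chemical with alginate-water microspheres (no S9), then were exposed 24 h. Viability was read as protease-substrate cleavage to a fluorescent probe; loss of signal was fitted bidirectionally over 0.002–200 uM.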", "values": [
      {"molecule": "C#CCC1=C(C)C(OC(=O)C2C(C=C(C)C)C2(C)C)CC1=O", "note": "(centres undefined)", "AC50": "144 µM (active)"},
      {"molecule": "O=C(O)c1cc(Oc2ccc(C(F)(F)F)cc2Cl)ccc1[N+](=O)[O-]", "outcome": "inactive"},
      {"molecule": "CCOP(=O)(NC(C)C)Oc1ccc(SC)c(C)c1", "note": "(centres undefined)", "outcome": "inactive"},
      {"molecule": "N#CSCSC#N", "outcome": "inactive"},
      {"molecule": "CCOP(=S)(OCC)SCCSCC", "outcome": "inactive"},
      {"molecule": "COP(=O)(NC(C)=O)SC", "note": "(centres undefined)", "outcome": "inactive"},
      {"molecule": "CCOP(=S)(OCC)Oc1ccc2c(C)c(Cl)c(=O)oc2c1", "outcome": "inactive"},
      {"molecule": "O=[N+]([O-])c1cc(C(F)(F)F)c(Cl)c([N+](=O)[O-])c1Nc1ncc(C(F)(F)F)cc1Cl", "AC50": "142 µM (active)"},
      {"molecule": "CN(C)[C@@H]1C(=O)C(C(N)=O)=C(O)[C@@]2(O)C(=O)C3=C(O)c4c(O)cccc4[C@@](C)(O)[C@H]3[C@H](O)[C@@H]12", "outcome": "inactive"},
      {"molecule": "CC(COc1ccc(Oc2ccccc2)cc1)Oc1ccccn1", "note": "(centres undefined)", "outcome": "inactive"},
      {"molecule": "CON=C(C(=O)OC)c1ccccc1CON=C(C)c1cccc(C(F)(F)F)c1", "outcome": "inactive"},
      {"molecule": "CC(C)N(C(=O)SCC(Cl)=C(Cl)Cl)C(C)C", "outcome": "inactive"},
      {"molecule": "CC1=NNC(=O)N(/N=C/c2cccnc2)C1", "outcome": "inactive"}
    ]},
    {"assay": "CCTE_Shafer_MEA_dev_active_electrodes_number: CCTE's Neural Network Formation Assay for Number of Active Electrodes, Shafer Lab (AID 2284040);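 on AC50: potency for loss of active electrodes versus DMSO so lower counts are hits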", "method_in_brief": "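Counts electrodes per well firing at least 5 spikes/min, recorded on days 5, 7, 9 and 12 in rat cortical cultures dosed continuously from plating (treatment refreshed DIV 5, 9). Value is the area under the curve over recordings, fitted downward relative to DMSO.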", "values": [
      {"molecule": "C=C(C)[C@H]1Cc2c(ccc3c2O[C@@H]2COc4cc(OC)c(OC)cc4[C@@H]2C3=O)O1", "AC50": "25.2 nM (active) and 14.1 nM (active)"},
      {"molecule": "CC(=NC#N)N(C)Cc1ccc(Cl)nc1", "outcome": "inactive"},
      {"molecule": "CC(C)[C@H](C(=O)O[C@H](C#N)c1cccc(Oc2ccccc2)c1)c1ccc(Cl)cc1", "AC50": "14.6 µM (active)"},
      {"molecule": "CCOP(=S)(Oc1cnc(C(C)(C)C)nc1)OC(C)C", "note": "(centres undefined)", "AC50": "93.2 µM (active) and 14.9 µM (active)"},
      {"molecule": "CN1COCN(Cc2cnc(Cl)s2)C1=N[N+](=O)[O-]", "outcome": "inactive"},
      {"molecule": "CSC1=N[C@@](C)(c2ccccc2)C(=O)N1Nc1ccccc1", "outcome": "inactive"},
      {"molecule": "C#CCC1=C(C)C(OC(=O)C2C(C=C(C)C)C2(C)C)CC1=O", "note": "(centres undefined)", "outcome": "inactive"},
      {"molecule": "C[N+]1(C)CCCCC1", "AC50": "15 µM (active)"},
      {"molecule": "CCOP(=O)(NC(C)C)Oc1ccc(SC)c(C)c1", "note": "(centres undefined)", "AC50": "33.4 µM (active)", "outcome": "inactive"},
      {"molecule": "CC[C@H](C)[C@H]1O[C@]2(C=C[C@@H]1C)C[C@@H]1C[C@@H](C/C=C(\\C)[C@@H](O[C@H]3C[C@H](OC)[C@@H](O[C@H]4C[C@H](OC)[C@@H](NC)[C@H](C)O4)[C@H](C)O3)[C@@H](C)/C=C/C=C3\\CO[C@@H]4[C@H](O)C(C)=C[C@@H](C(=O)O1)[C@]34O)O2", "AC50": "55 nM (active) and 4.37 nM (active)"},
      {"molecule": "CCOP(=S)(OCC)SCCSCC", "outcome": "inactive"},
      {"molecule": "COP(=O)(NC(C)=O)SC", "note": "(centres undefined)", "outcome": "inactive"},
      {"molecule": "CCOP(=S)(OCC)Oc1ccc2c(C)c(Cl)c(=O)oc2c1", "AC50": "65.8 µM (active)"},
      {"molecule": "O=[N+]([O-])c1cc(C(F)(F)F)c(Cl)c([N+](=O)[O-])c1Nc1ncc(C(F)(F)F)cc1Cl", "AC50": "0.905 µM (active)"},
      {"molecule": "CN(C)[C@@H]1C(=O)C(C(N)=O)=C(O)[C@@]2(O)C(=O)C3=C(O)c4c(O)cccc4[C@@](C)(O)[C@H]3[C@H](O)[C@@H]12", "AC50": "50 µM (active)"},
      {"molecule": "CC(C)=CC1C(C(=O)OCN2C(=O)C3=C(CCCC3)C2=O)C1(C)C", "note": "(centres undefined)", "outcome": "inactive"},
      {"molecule": "CON=C(C(=O)OC)c1ccccc1CON=C(C)c1cccc(C(F)(F)F)c1", "AC50": "775 nM (active) and 838 nM (active)"},
      {"molecule": "CC(C)N(C(=O)SCC(Cl)=C(Cl)Cl)C(C)C", "AC50": "27 µM (active)"},
      {"molecule": "COP(=O)(OC)C(O)C(Cl)(Cl)Cl", "note": "(centres undefined)", "AC50": "11.6 µM (active)"},
      {"molecule": "C[Si](Cn1cncn1)(c1ccc(F)cc1)c1ccc(F)cc1", "AC50": "4.26 µM (active)"}
    ]}
  ]
}
